Records with an inconclusive call do not appear. Calls of active or inactive are those of the source. Unless noted, calls come from the whole dose curve; as a rule, active = well fitted curve in either direction with a large enough effect (not every such curve was filed as active); inconclusive = small, poorly fitted or top-dose-only effect, or another doubt; inactive = flat fitted curve, though single readings scatter.
Assays:
[1] = biological target: Lysosomal acid glucosylceramidase (Homo sapiens) (UniProt P04062); experiment: Glucocerebrosidase-p2 (AID 348; in the data active = potency below about 10 µM; note: potency is the fitted concentration of half-maximal effect); conditions: purified GBA, blue fluorogenic substrate, 40 min
Summary of the method: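 Normal human glucocerebrosidase (0.2 nM) with blue fluorogenic substrate (80 uM final) in citrate/phosphate pH 5.9 with 10mM sodium taurocholate, 0.01% tween-20; 40 min RT, NaOH/glycine stop; fluorescence Ex 365/Em 440; AC50 from a titration from 0.6 nM upwards.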

[2] = AP1 Signaling Pathway (AID 357); conditions: ME-180 AP-1-bla reporter, EGF-induced, beta-lactamase ratio, 5 h; at 7.69 µM (top of the series) unless noted;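 note: ME-180 reporter cells stimulated with EGF at its EC50 level; % is set by controls: 0 for no effect and ±100 for the full control effect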
Summary of the method: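 Cells are seeded overnight, exposed to compound titrations and an EC50 level of EGF for 5 hours at 37 °C, then loaded with CCF4 dye for 2.5 hours. Beta-lactamase activity under the AP-1 element is read as a blue/green ratio.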

[3] = NFAT Signaling Pathway (AID 444); conditions: Jurkat NFAT-bla M1, carbachol, beta-lactamase ratio, 5 h; at 7.69 µM (top of the series) unless noted;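 note: carbachol stimulus at about its EC50 of 1 µM final; % is set by controls: 0 for no effect and ±100 for the full control effect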
Summary of the method: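 Read-out: CCF4 FRET ratio (460 nm/530 nm) after 1 h RT dye loading, used for %activity and AC50 from titration series. Cells: Jurkat NFAT-β-lactamase/M1 line, treated with compound plus 1 uM carbachol for 5 h, 37 °C.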

[4] = Stat Signaling Pathway (AID 446); conditions: ME-180 (cervical carcinoma) SIE beta-lactamase reporter, IL-6 stimulated, 5 h; at 7.69 µM (top of the series) unless noted;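 note: ME-180 cervical cancer cells given 40 pM IL-6 alongside compound; SIE-controlled beta-lactamase reporter measured as 460/530 nm FRET emission ratio; % is set by controls: 0 for no effect and ±100 for the full control effect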
Summary of the method: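 FRET read-out (405 nm excitation, 460/530 nm emission) of a beta-lactamase reporter under a STAT-inducible element in ME-180 cervical carcinoma cells. Cells with compound receive 40 pM IL-6 for 5 h. Values are normalised to AC90 stimulation and AC90 JAK-inhibitor controls.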

[5] = biological target: Glucocorticoid receptor (Homo sapiens) (UniProt P04150); experiment: GR-GFP Redistribution (AID 450;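 active = compounds whose dose series gives a full or clear partial fitted curve of increased nuclear translocation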; note: potency is the fitted concentration of half-maximal effect); conditions: U2OS GR-GFP nuclear translocation, laser cytometry, 2 h
[6] = biological target: Glucocorticoid receptor (Homo sapiens) (UniProt P04150); experiment: GR-EFC Redistribution (AID 451; calls by dose curve; note: potency is the fitted concentration of half-maximal effect); conditions: CHO-K1 GR-EFC translocation, beta-gal luminescence, 2 h
Summary of the method: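 Translocation of GR-ED fusion to nuclear EA restores b-gal, read by luminescence after 1 h room-temperature detection. Engineered CHO-K1 biosensor cells, 1,000/well, exposed 2 h at 37 C to titrations up to 46 uM final.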

[7] = biological target: Mitogen-activated protein kinase 10 (Mus musculus) (UniProt Q61831); experiment: JNK3 AlphaScreen Assay (AID 530);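 note: kinase came from lysate of stimulated human HepG2 cells; signal reports phosphorylation of biotinylated GST-cJun 1-79 at Ser73 with 10 µM ATP; % is set by controls: 0 for no effect and ±100 for the full control effect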
Summary of the method: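 qHTS titrations with 15 min compound pre-incubation before adding ATP (10 uM final). Read-out: AlphaScreen of Ser73-phosphorylated biotin-GST-cJun using HepG2 lysate JNK3 activated by IL-1β and TNFα.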

[8] = biological target: 3',5'-cyclic-AMP phosphodiesterase 4B (Homo sapiens) (UniProt Q07343); experiment: qHTS Assay for Inhibitors of PDE-IV (AID 607; active = well fitted activation curve with a large enough effect in the main read-out, with a control signal flat, not every such curve was filed as active; note: % of control where 0% means no effect)
Summary of the method: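 Cell-based read-out of cAMP via a modified cyclic nucleotide-gated channel and membrane potential dye (535/590 nm) in HEK293 cells expressing PDE4 endogenously. Compounds tested up to 22.9 uM final; 100 uM RO 20-1724 reference.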

[9] = qHTS Assay for Lipid Storage Modulators (AID 1519; calls by dose curve); conditions: Drosophila S3 cells, BODIPY lipid droplet/cell ratio, laser cytometry, cells loaded with oleic acid
Summary of the method: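 Cells seeded at 5,000 per well were treated with compounds over a concentration series and loaded with oleic acid (400 uM, as added). Lipid droplet fluorescence (488 nm excitation, 500-530 nm channel) was read by laser-scanning cytometry and normalized to 20 uM Triacsin C.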

[10] = biological target: Dual specificity protein kinase CLK4 (Homo sapiens) (UniProt Q9HAZ1); experiment: qHTS Assay for Inhibitors of CDC-like Kinase 4 (ADP-Glo Assay) (AID 1771; active = well fitted inhibition curve with a large enough effect; note: % is set by controls: 0 for no effect and ±100 for the full control effect; nearly all actives have a fitted effect of over 70% in size)
Summary of the method: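 Compounds are pin-transferred onto substrate mix (100 uM RS peptide, 1 uM ATP), then 25 nM Clk4 is added. After 1 hr at room temperature, ADP-Glo reagent runs 45 min, detection reagent 30 min, then luminescence is read.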

[11] = biological target: Dual specificity protein kinase CLK4 (Homo sapiens) (UniProt Q9HAZ1); experiment: qHTS Assay for Inhibitors of CDC-like Kinase 4 (ADP-FP Assay) (AID 1795; active = well fitted inhibition curve with a large enough effect;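 note: recombinant human CLK4 phosphorylating RS repeat peptide at 1 µM ATP; % is set by controls: 0 for no effect and ±100 for the full control effect; nearly all actives have a fitted effect of over 60% in size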)
Summary of the method: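 Recombinant Clk4 (6.25 nM) phosphorylated 100 uM RS repeat peptide with 1 uM ATP in 25 mM Tris pH 7.5, 10 mM MgCl2, 0.5 mM EGTA, 2.5 mM DTT, 0.01% Triton X-100 for 1 h. ADP was detected by Transcreener ADP2 competitive fluorescence polarization after 30 min at room temperature.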

[12] = biological target: Ubiquitin carboxyl-terminal hydrolase 1 (Homo sapiens) (UniProt O94782); experiment: Inhibitors of USP1/UAF1: Pilot qHTS (AID 504865; active = well fitted inhibition curve with a large enough effect;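 note: rhodamine fluorescence freed from ubiquitin-rhodamine substrate followed over time; top concentration of the series differs between compounds; % is set by controls: 0 for no effect and ±100 for the full control effect; nearly all actives have a fitted effect of over 35% in size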)
Summary of the method: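 USP1/UAF1 complex at 1 nM preincubated 15 min at room temperature with compound, then Ub-Rho substrate added at 150 nM final. Fluorescence (480/540 nm) read kinetically in 50 mM HEPES pH 7.8, 0.5 mM EDTA, 1 mM TCEP, 0.1 mg/ml BSA, 0.01% Tween-20.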

Sequence of Glucocorticoid receptor (Homo sapiens) (P04150 whole entry, looked up, the tested form may be a part): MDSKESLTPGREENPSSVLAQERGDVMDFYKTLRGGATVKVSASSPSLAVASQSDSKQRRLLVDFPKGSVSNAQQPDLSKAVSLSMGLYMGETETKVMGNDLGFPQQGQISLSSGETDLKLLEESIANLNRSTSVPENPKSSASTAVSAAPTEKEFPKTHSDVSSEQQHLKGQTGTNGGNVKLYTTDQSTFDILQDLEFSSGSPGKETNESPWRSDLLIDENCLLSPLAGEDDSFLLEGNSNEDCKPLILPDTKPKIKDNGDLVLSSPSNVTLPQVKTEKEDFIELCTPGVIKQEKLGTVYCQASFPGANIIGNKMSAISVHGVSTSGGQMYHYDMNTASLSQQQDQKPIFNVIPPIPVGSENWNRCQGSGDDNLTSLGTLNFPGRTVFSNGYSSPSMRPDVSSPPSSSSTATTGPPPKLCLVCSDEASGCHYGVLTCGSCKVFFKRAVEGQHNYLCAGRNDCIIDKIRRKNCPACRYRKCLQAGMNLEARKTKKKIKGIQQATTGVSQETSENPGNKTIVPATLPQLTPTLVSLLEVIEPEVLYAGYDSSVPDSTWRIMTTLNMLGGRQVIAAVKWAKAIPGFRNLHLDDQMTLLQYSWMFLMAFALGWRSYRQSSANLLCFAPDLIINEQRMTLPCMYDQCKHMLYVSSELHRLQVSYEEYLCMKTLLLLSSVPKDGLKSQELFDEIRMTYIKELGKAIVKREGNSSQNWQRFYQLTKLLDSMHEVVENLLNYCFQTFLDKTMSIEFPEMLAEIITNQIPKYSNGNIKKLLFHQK
Sequence of Dual specificity protein kinase CLK4 (Homo sapiens) (Q9HAZ1 whole entry, looked up): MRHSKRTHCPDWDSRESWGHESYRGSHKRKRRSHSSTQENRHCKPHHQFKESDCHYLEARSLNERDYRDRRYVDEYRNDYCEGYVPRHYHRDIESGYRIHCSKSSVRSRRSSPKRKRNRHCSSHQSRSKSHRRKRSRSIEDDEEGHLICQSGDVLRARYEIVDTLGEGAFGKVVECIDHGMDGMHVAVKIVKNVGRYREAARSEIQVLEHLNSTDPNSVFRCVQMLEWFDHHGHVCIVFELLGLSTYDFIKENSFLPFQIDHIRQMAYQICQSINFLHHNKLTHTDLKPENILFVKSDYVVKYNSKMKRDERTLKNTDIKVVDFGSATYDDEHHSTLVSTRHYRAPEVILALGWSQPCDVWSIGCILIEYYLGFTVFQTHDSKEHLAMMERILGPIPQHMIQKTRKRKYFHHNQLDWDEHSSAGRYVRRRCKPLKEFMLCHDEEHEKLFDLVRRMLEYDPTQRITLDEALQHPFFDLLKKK
Sequence of Lysosomal acid glucosylceramidase (Homo sapiens) (P04062 whole entry, looked up): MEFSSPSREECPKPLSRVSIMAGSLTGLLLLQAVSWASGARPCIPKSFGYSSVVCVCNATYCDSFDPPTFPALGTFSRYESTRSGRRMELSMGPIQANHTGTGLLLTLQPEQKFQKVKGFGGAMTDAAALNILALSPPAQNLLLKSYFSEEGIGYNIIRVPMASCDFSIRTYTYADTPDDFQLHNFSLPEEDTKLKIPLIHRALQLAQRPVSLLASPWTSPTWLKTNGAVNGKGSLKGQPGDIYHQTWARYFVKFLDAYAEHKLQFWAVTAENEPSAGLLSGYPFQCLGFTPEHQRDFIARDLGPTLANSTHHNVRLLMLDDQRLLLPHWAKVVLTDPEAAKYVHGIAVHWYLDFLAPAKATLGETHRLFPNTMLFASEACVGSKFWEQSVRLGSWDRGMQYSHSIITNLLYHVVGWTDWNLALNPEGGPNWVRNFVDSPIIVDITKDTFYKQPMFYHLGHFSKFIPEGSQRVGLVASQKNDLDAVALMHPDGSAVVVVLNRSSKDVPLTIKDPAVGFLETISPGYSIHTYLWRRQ
Sequence of Ubiquitin carboxyl-terminal hydrolase 1 (Homo sapiens) (O94782 whole entry, looked up): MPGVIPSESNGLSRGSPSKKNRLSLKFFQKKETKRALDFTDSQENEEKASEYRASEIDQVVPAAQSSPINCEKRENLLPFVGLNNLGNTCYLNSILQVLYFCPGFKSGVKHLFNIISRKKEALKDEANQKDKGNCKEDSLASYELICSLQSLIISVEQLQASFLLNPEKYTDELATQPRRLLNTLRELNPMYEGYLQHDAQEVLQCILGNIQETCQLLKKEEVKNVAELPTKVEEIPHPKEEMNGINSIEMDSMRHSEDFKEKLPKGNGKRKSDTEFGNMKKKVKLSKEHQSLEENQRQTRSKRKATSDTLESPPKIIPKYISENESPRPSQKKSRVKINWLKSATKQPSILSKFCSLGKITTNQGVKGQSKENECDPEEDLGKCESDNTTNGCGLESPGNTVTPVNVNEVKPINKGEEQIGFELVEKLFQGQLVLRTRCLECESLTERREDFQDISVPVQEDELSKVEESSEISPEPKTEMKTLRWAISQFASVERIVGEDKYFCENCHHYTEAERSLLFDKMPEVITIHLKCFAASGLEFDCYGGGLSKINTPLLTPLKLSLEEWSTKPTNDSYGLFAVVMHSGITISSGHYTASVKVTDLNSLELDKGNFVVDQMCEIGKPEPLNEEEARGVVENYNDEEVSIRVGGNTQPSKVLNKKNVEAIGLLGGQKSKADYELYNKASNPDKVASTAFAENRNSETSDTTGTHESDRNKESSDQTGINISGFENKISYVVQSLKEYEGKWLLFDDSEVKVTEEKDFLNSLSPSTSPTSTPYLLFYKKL
Sequence of 3',5'-cyclic-AMP phosphodiesterase 4B (Homo sapiens) (Q07343 whole entry, looked up): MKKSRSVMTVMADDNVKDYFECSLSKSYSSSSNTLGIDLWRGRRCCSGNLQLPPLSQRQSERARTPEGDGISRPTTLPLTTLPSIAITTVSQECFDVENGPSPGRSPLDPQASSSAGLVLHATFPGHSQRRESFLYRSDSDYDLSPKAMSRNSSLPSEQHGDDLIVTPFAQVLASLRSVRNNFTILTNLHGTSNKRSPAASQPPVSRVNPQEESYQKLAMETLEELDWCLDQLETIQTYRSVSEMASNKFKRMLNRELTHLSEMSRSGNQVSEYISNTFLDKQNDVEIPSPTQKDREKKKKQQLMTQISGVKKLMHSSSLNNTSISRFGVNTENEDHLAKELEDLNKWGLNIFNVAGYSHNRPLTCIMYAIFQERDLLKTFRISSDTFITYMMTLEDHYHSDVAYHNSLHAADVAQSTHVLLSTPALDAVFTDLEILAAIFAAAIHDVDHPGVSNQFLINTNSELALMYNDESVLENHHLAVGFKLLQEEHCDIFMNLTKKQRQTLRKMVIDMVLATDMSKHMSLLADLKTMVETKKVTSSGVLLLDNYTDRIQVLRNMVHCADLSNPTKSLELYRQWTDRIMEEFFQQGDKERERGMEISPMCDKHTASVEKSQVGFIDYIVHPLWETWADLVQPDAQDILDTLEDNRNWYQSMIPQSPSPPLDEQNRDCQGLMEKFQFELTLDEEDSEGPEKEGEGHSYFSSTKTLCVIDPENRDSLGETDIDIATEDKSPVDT

CN1CCN(c2ncc3ncc(=O)n(C4CC4)c3n2)CC1
-13.5%: max response ([9]; measured here: cell count channel max response)
inactive: Potency [1] > 11.4 µM | activity change, negative = inhibition [2] -15.2% | activity change, negative = inhibition [3] -12.8% | activity, negative = inhibition [4] -9.77% | Potency [5] > 9.22 µM | Potency [6] > 46 µM | outcome [7] | Potency [8] | activity change, negative = inhibition ([9]; at 57.5 µM (top of the series)) -0.747% | Potency [10] | Potency [11] | Potency [12]
-12.9%: max response ([9]; measured here: lipid channel max response)
